This passage reports binding signal results from article PMC5700166.

Assay [1] addresses T1, GST-Nv-NF-kB (Ser allele) (Nematostella vectensis, UniProt A7UNT2 2-411).
T1 sequence: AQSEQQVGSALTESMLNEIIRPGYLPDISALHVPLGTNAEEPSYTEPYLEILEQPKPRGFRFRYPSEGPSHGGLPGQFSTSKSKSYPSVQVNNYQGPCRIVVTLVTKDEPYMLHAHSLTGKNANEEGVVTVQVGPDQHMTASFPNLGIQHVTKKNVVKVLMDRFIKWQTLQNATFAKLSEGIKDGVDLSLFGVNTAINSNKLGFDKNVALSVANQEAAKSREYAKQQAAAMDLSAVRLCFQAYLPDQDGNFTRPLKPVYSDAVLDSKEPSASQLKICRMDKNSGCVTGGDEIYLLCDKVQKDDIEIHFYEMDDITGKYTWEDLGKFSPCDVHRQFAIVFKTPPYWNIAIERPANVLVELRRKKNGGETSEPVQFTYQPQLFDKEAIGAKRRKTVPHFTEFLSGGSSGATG
Nature of the assay: protein-binding microarray (PBM); PBM: ~300 nM protein, 6 mM HEPES pH 7.8, 80 mM KCl, 0.5 mM EDTA, 0.5 mM EGTA, 6% glycerol, 35 ng/ul poly-dIdC, 1% milk, 1 h, room temperature; Ap Aiptasia and Nv Nematostella (sea anemones) / Co Capsaspora / Aq Amphimedon (sponge) / Dm Drosophila / Hu human; RHD is the Rel homology domain; high values mean tight binding. To be noted: dsDNA, one strand shown.

In assay [2] the target is GST-Hu-p50 (Homo sapiens, UniProt P19838 7-356). The description is as above. To be noted: dsDNA, one strand shown.
Chain of GST-Hu-p50 (P19838 7-356): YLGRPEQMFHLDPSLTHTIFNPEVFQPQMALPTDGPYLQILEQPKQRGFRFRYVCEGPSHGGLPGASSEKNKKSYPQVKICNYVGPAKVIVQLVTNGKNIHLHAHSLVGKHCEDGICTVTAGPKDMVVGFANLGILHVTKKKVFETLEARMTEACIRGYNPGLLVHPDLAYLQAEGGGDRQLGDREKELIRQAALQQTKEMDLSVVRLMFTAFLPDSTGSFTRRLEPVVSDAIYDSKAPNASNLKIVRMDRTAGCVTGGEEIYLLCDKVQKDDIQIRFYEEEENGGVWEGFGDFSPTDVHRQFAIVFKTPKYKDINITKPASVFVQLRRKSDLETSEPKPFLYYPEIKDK

With “CCGATTAACATCACGAAAATCCCTGATGTTAATCGGGTCTTGATTCGCTTGACGCTGCTG”, the binding signal in assay [1] was 4.09 z-score; in assay [2], 4.05 z-score.

On to “CCGATTAACATCACATGTTCCCCTGATGTTAATCGGGTCTTGATTCGCTTGACGCTGCTG”, for which the binding signal turned out to be 6.15 z-score in assay [1] and 3.07 z-score in assay [2].

“CCGATTAACATCAGTACGGGAAATGATGTTAATCGGGTCTTGATTCGCTTGACGCTGCTG”: the binding signal in assay [1] was found to be 2.82 z-score; in assay [2], 1.94 z-score.

With “CCGATTAACATCAGGGAATTATATGATGTTAATCGGGTCTTGATTCGCTTGACGCTGCTG”, the binding signal in assay [1] was determined as 5.77 z-score; in assay [2], 4.39 z-score.

For the sequence “CCGATTAACATCAGGGAAATTCATGATGTTAATCGGGTCTTGATTCGCTTGACGCTGCTG”, the binding signal in assay [1] was determined as 5.89 z-score; in assay [2], 4.4 z-score.

In the case of “CCGATTAACATCAGGGAGCTACCTGATGTTAATCGGGTCTTGATTCGCTTGACGCTGCTG”, the values for the binding signal in assay [1] and in assay [2] were 1.68 z-score and 1.35 z-score, respectively.

For the sequence “CCGATTAACATCAGGCCTCCCCCTGATGTTAATCGGGTCTTGATTCGCTTGACGCTGCTG”, the binding signal is 4.46 z-score in assay [1] and 4.37 z-score in assay [2].

Consider “CCGATTAACATCACATTGTCCCCTGATGTTAATCGGGTCTTGATTCGCTTGACGCTGCTG”, for which the binding signal in assay [1] amounted to 5.06 z-score; in assay [2], 3.52 z-score.

Take “CCGATTAACATCAAAAATTCCGGTGATGTTAATCGGGTCTTGATTCGCTTGACGCTGCTG”: the figures for the binding signal in assay [1] and in assay [2] were 1.4 z-score and 3.12 z-score, respectively.

Regarding “CCGATTAACATCATGGTGGTACCTGATGTTAATCGGGTCTTGATTCGCTTGACGCTGCTG”, the binding signal stood at 1.05 z-score in assay [1] and 1.07 z-score in assay [2].

As to “CCGATTAACATCAAGCACCCCCTTGATGTTAATCGGGTCTTGATTCGCTTGACGCTGCTG”, the binding signal in assay [1] came out at 4.85 z-score; in assay [2], 4.55 z-score.

“CCGATTAACATCAGGAACGTCCCTGATGTTAATCGGGTCTTGATTCGCTTGACGCTGCTG”: the binding signal in assay [1] was 2.75 z-score; in assay [2], 2.12 z-score.

As to “CCGATTAACATCAACCACCCCCTTGATGTTAATCGGGTCTTGATTCGCTTGACGCTGCTG”, the binding signal in assay [1] amounted to 3.4 z-score; in assay [2] it was 4.03 z-score.

As for “CCGATTAACATCAGGGAGATACCTGATGTTAATCGGGTCTTGATTCGCTTGACGCTGCTG”, the binding signal in assay [1] was 1.75 z-score; in assay [2], 3.08 z-score.

For the sequence “CCGATTAACATCATAAAATCCCATGATGTTAATCGGGTCTTGATTCGCTTGACGCTGCTG”, the binding signal in assay [1] is 2.31 z-score; in assay [2], 3.45 z-score.

“CCGATTAACATCAAATTTCCCGCTGATGTTAATCGGGTCTTGATTCGCTTGACGCTGCTG”: the binding signal in assay [1] was 4.85 z-score; in assay [2] it was 3.98 z-score.

Take “CCGATTAACATCAAAGTGTCCCCTGATGTTAATCGGGTCTTGATTCGCTTGACGCTGCTG”: the binding signal was found to be 4.51 z-score in assay [1] and 3.85 z-score in assay [2].

On to “CCGATTAACATCAGAAAATTACCTGATGTTAATCGGGTCTTGATTCGCTTGACGCTGCTG”, for which the binding signal in assay [1] was 5.7 z-score; in assay [2] it was 4.34 z-score.

On to “CCGATTAACATCAATTGCCCCCCTGATGTTAATCGGGTCTTGATTCGCTTGACGCTGCTG”, for which the binding signal in assay [1] was found to be 3.84 z-score; in assay [2] it was 2.9 z-score.

In the case of “CCGATTAACATCAGGACACCCCCTGATGTTAATCGGGTCTTGATTCGCTTGACGCTGCTG”, the binding signal in assay [1] worked out at 3.79 z-score; in assay [2], 5.24 z-score.

On to “CCGATTAACATCAGGGAATTAGATGATGTTAATCGGGTCTTGATTCGCTTGACGCTGCTG”, for which the binding signal in assay [1] is 3.54 z-score; in assay [2] it was 2 z-score.

Consider “CCGATTAACATCAGGGATATTTATGATGTTAATCGGGTCTTGATTCGCTTGACGCTGCTG”, for which the figures for the binding signal in assay [1] and in assay [2] were 2.29 z-score and 2.35 z-score, respectively.

Take “CCGATTAACATCAGGGACAGCCCTGATGTTAATCGGGTCTTGATTCGCTTGACGCTGCTG”: the binding signal in assay [1] came out at 2.03 z-score; in assay [2], 3.54 z-score.

In the case of “CCGATTAACATCAGGGAAAGGAATGATGTTAATCGGGTCTTGATTCGCTTGACGCTGCTG”, the figures for the binding signal in assay [1] and in assay [2] were 2.07 z-score and 1.29 z-score, respectively.

On to “CCGATTAACATCAGGGGACTATATGATGTTAATCGGGTCTTGATTCGCTTGACGCTGCTG”, for which the binding signal turned out to be 4.77 z-score in assay [1] and 4.35 z-score in assay [2].

“CCGATTAACATCAACCCTCCCCCTGATGTTAATCGGGTCTTGATTCGCTTGACGCTGCTG”: the binding signal worked out at 3.85 z-score in assay [1] and 3.3 z-score in assay [2].

In the case of “CCGATTAACATCACCCGATTCCCTGATGTTAATCGGGTCTTGATTCGCTTGACGCTGCTG”, the binding signal came to 4.07 z-score in assay [1] and 2.39 z-score in assay [2].

For the sequence “CCGATTAACATCACCAAAACCCCTGATGTTAATCGGGTCTTGATTCGCTTGACGCTGCTG”, the binding signal in assay [1] worked out at 4.14 z-score; in assay [2], 4.83 z-score.

“CCGATTAACATCAGGTAACTACCTGATGTTAATCGGGTCTTGATTCGCTTGACGCTGCTG”: the binding signal in assay [1] amounted to 1.88 z-score; in assay [2], 1.3 z-score.

In the case of “CCGATTAACATCAGAATTCCCGCTGATGTTAATCGGGTCTTGATTCGCTTGACGCTGCTG”, the binding signal stood at 3.89 z-score in assay [1] and 3.53 z-score in assay [2].

Consider “CCGATTAACATCAGGGTATTCCATGATGTTAATCGGGTCTTGATTCGCTTGACGCTGCTG”, for which the figures for the binding signal in assay [1] and in assay [2] were 4.16 z-score and 4.11 z-score, respectively.

With “CCGATTAACATCAGGAATACCCATGATGTTAATCGGGTCTTGATTCGCTTGACGCTGCTG”, the binding signal in assay [1] was found to be 3.36 z-score; in assay [2] it was 3.18 z-score.

As to “CCGATTAACATCAAGTACTTCCCTGATGTTAATCGGGTCTTGATTCGCTTGACGCTGCTG”, the binding signal in assay [1] turned out to be 1.34 z-score; in assay [2] it was 1.17 z-score.
